Screening results: PubChem BioAssay, National Center for Advancing Translational Sciences (NCATS)
Rows were chosen to be rich in hits. Some 3.8% of all compounds tested hit in one or more screens of this group.
S2 tox = cell viability loss in ATXN counter-screen; S2 cells (HEK-293 line with an ATXN2-luciferase reporter) viability, CellTiter-Fluor protease fluorescence, 24 h; Potency, µM (series often up to 56.7 µM), actives largely listed as cytotoxic; 400,000 tested, 0.49% active; further: nearly all actives have a fitted effect of over 40% in size
TGFb inhibitor = inhibitors of TGF-b signaling. 410,000 tested, 1.2% active. Potency, µM (top dose mostly 46.1 µM), hits mostly inhibitors. HepG2 CAGA-GFP TGF-b/SMAD3 reporter, GFP fluorescence, 18 h; TGF-beta stimulated, 500 pg/mL final; further: nearly all actives have a fitted effect of over 65% in size
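Inhibition was scored as loss of TGF-beta-induced (500 pg/mL final, 18 hours, 37 degrees C) GFP in HEPG2 cells carrying a CAGA-GFP reporter, in DMEM with 1% FBS. Well GFP was summed per cell; Activity was normalised to unstimulated and stimulated DMSO wells, then concentration-response fitting.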
ATXN2 expr inh = inhibitors of ATXN2 expression; HEK-293 ATXN2-luciferase reporter, luminescence, 24 h; Potency, µM (titrated, usually from 57 µM), actives largely listed as inhibitors; 360,000 tested, 0.72% active; further: nearly all actives have a fitted effect of over 55% in size
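ATXN2-luciferase reporter cells (luciferase flanked by upstream and downstream ATXN2 gene portions) were treated 24 h at 37 °C with compounds at up to 57 uM. SteadyGlo luminescence gave expression; GF-AFC fluorescence gave viability.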
HepG2 tox = counter-screen for TGF-b inhibitors: cytotoxicity in HepG2 cells; 410,000 tested, 0.76% active; HepG2 CAGA-GFP viability, ATP luminescence, 18 h; Potency, µM (titrated, usually from 46.1 µM), most hits filed as cytotoxic
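HepG2 CAGA-GFP cells (1000/well, DMEM with 1% FBS) received compound, then TGF-beta at 500 pg/mL final, and were incubated 18 hours at 37 degrees C. Viability was read by CellTiter-Glo luminescence. Media-only wells were set as complete cell-killing and DMSO as no toxicity.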
A549 tox = A549 cytotoxicity, counter-screen for Nrf2 inhibitors. A549 ARE-Fluc cells, CellTiter-Fluor viability, 18-24 h. Potency, µM (titrated, usually from 46 µM), actives largely listed as inhibitors. 390,000 tested, 0.16% active. AID 504648
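Cytotoxicity counterscreen: CellTiter-Fluor fluorescence was measured in A549 ARE_Fluc cells after 18-24 h of compound exposure in a concentration series. The subsequent BugLite luminescent read reports ARE-luciferase activity.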
Nrf2 inh = inhibitors of Nrf2 signaling. A549 ARE-Fluc reporter, luciferase luminescence, 18-24 h. Potency, µM (top dose mostly 46 µM), most hits filed as inhibitors. AID 504444. 360,000 tested, 2.1% active; further: nearly all actives have a fitted effect of over 60% in size
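A549 ARE_Fluc cells (5000/well, 5% FBS OPTI-MEM) pre-incubated 2 h, then treated with compounds 18-24 h at 37C/5% CO2 in concentration-response. CellTiter-Fluor viability read first; BugLite luciferase luminescence after 15 min at room temperature gives Nrf2 activity.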
A number is an active result; n = inactive; u = inconclusive; x = not tested or not shown; ! = not active in a repeat; [ ] = another dose, or the depositor's remark. The call rests on the fitted dose curve; in most records, active means well fitted curve in the direction sought with a large enough effect; inconclusive means small, poorly fitted or top-dose-only effect, or another doubt; inactive means no such curve, though single readings can be large; an effect the other way counts as inactive or inconclusive.

SMILES	S2 tox	TGFb inhibitor	ATXN2 expr inh	HepG2 tox	A549 tox	Nrf2 inh
CC(C)(C)CC(=O)Nc1cc(S(=O)(=O)N2CCCCCC2)ccc1Cl	n	n	n	n	n	n
NS(=O)(=O)c1ccc(NC2=CC(=O)c3ccccc3C2=O)cc1	x	x	n	x	x	x
Cc1ccccc1-c1nnc(C2CCN(S(=O)(=O)c3ccc(Cl)cc3)CC2)o1	3.5µM	n	u	n	n	n
COc1ccc(C(CNC(=O)c2cccc(NS(=O)(=O)c3ccc(Br)cc3)c2)N(C)C)cc1 (stereo unspecified)	n	n	n	7.1µM	n	n
COc1ccc(C[C@H]2CN3C(=NC[C@@H]3Cc3ccccc3)N2CCNC(=O)c2ccc(C)c(Br)c2)cc1	x	u	22µM	13µM	n	n
N#Cc1cc(C(=O)c2cc(Cl)ccc2O)cn(-c2ccccc2)c1=O	n	n	n	n	n	n
CCOC(=O)C1(CC2CCCCO2)CCN(Cc2ccc(OC)cc2F)CC1 (stereo unspecified)	n	n	n	n	n	u
O=C1C(c2ccc(F)cc2)N(CCc2ccccc2)C(=O)CN1C1CCCCCC1 (stereo unspecified)	x	n	x	n	n	x
CCNC(=S)Nc1cccc(S(=O)(=O)Nc2ccccc2OC)c1	n	n	n	n	n	n
CCCCCCCCCCCCCCCCn1cc[n+](C)c1	20µM	11µM	14µM!	n	u	8.2µM
CCOc1cccc(C(=O)N(Cc2ccc(CC)cc2)C2CCS(=O)(=O)C2)c1 (stereo unspecified)	n	n	n	n	n	n
CCN(CC)S(=O)(=O)c1cc(C(=O)Nc2ccccc2[N+](=O)[O-])ccc1Cl	n	16µM	n	n	n	u
CC(C)CC(=O)NCCc1ccncc1	n	n	n	2.82µM	n	n
CCN1CCC(O)(/C=C/c2ccc(C(C)C)cc2)C(C(=O)/C=C/c2ccc(C(C)C)cc2)C1 (stereo unspecified)	x	8.9µM	u	13µM	u	n
Cc1cc(Cl)ccc1OCCSc1nnc(-c2cccs2)o1	n	u	n	n	n	n
Cc1nc(-[n+]2nc(-c3ccncc3)nn2-c2ccccc2)sc1C	14µM	n	u	n	x	x
Cc1cc2nc(C(C)(C)C)c(Cc3cccc(F)c3)n2c(C)c1Br	u	n	n	n	x	x
COC(=O)[C@H](C)NS(=O)(=O)C1CC1	x	n	x	n	x	x
COc1ccc(NC(=O)C2(C)CCN2Cc2ccc(OC(F)(F)F)cc2)cc1OC (stereo unspecified)	u	n	n	n	x	x
O=C(CSc1nc(=O)n(Cc2ccco2)c2c1CCC2)Nc1cccc(F)c1	n	7.94µM	u	n	n	x
CNc1nc(NCc2ccco2)c2ccccc2n1	x	2.8µM	x	n	x	x
C/C(=N\NC(=O)c1nnn(-c2nonc2N)c1-c1ccccc1)c1ccccc1O	n	n	u	n	n	4.61µM
O=C(CN1C(=O)COc2ccc(S(=O)(=O)N3CCCC3)cc21)Nc1cccc(F)c1	u	n	x	n	n	n
CC1CCc2nc(NC(=O)c3ccc(S(=O)(=O)N4CCCc5ccccc54)cc3)sc2C1 (stereo unspecified)	n	n	n	n	n	5.2µM
CC(C)C[C@H](NC(=O)c1nc[nH]c1C(=O)NC(c1ccccc1)c1ccccc1)C(=O)OC(C)(C)C	u	u	u	n	u	u
SMILES	S2 tox	TGFb inhibitor	ATXN2 expr inh	HepG2 tox	A549 tox	Nrf2 inh
COc1ccc(C(=O)CN2C(=O)c3ccccc3S2(=O)=O)cc1	n	n	0.5µM	n	n	u
CC1CCC(CN2C(Nc3ccccc3)=NC[C@@H]2Cc2ccccc2)CC1 (stereo partly specified)	u	n	16µM	n	n	n
CCCCNC(=S)Nc1cccc2cnccc12	n	n	n	n	n	n
COc1ccc(NS(=O)(=O)c2ccc(N3CCCCC3)c(N)c2)cc1	u	u	x	n	n	6.5µM
Cc1ccc(-c2nc(NC(=O)c3nn(C)cc3[N+](=O)[O-])sc2C)cc1C	n	u	u	n	n	26µM
NC(=O)Nc1ccc(C(=O)OCC(=O)NC2CCCCC2)cc1	n	n	x	n	n	n
COc1ccc2c(Sc3ccc(C)cc3)c(C(=O)NCC(C)c3ccccc3)[nH]c2c1 (stereo unspecified)	n	n	n	n	n	u
O=C(N[C@@H](Cc1ccccc1)C(=O)CCl)OCc1ccccc1	16µM	u	28µM	n	n	u
Cc1ccc(S(=O)(=O)NNC(=O)c2ccc(C(=O)N(c3ccccc3)c3ccccc3)cc2)cc1	x	n	x	n	x	x
Cc1cc(N2C(=O)C=CC2=O)c([N+](=O)[O-])cc1C	u	u	n	n	n	u
O=C(c1ccc2c(c1)CCC2)N1CCN(Cc2ccccc2)CC1	n	n	x	n	x	x
O=C(C[N+]1(CCc2ccccc2)CCOCC1)c1cccc([N+](=O)[O-])c1	x	n	x	n	x	x
COc1ccc(-c2csc(NC(=O)c3ccccc3S(C)(=O)=O)n2)cc1	n	n	x	n	n	16µM
Cc1ccc(NC(=O)c2ccc(CNS(=O)(=O)c3ccc4c(c3)C(C)(C)C(=O)N4C)cc2)cc1C	x	u	x	n	n	18.4µM
COC(=O)COc1ccc(S(=O)(=O)Nc2ccc(C(N)=O)cc2)cc1C	n	16µM	n	n	n	n
N#C/C(=C\c1c(N(Cc2ccccc2)Cc2ccccc2)nc2ccccn2c1=O)C(N)=O	u	n	n	n	n	n
CCOc1ccc(-n2c(-c3ccc(Br)cc3)c[n+]3c2CCCCC3)cc1	u	n	u	n	n	u
C/C(=N\Nc1nc(-c2ccccc2O)nc2ccccc12)c1ccccc1	n	n	n	n	n	n
Cc1ccc(CNCc2cc3c(C(C)(C)C)nn(-c4ccccc4)c3[nH]c2=O)cc1	u	n	u	n	n	u
O=c1c2ccccc2sn1-c1ccc(F)cc1	u	10µM	n	n	n	n
COC(=O)CCC(NC(=O)OCc1ccccc1)C(=O)NC(CC(C)C)C(=O)OC (stereo unspecified)	n	n	n	n	n	n
CCc1cc(=S)n2c([nH]c3ccccc32)c1C#N	x	7.94µM	u	n	n	u
CC(C)Oc1ccccc1C1CC(=O)Nc2cc3c(cc21)OCCO3 (stereo unspecified)	u	n	n	n	u	8.2µM
